The record followed here is PubChem BioAssay (NCATS).

Each structure is given as a SMILES string. Inconclusive results are not listed. Calls of active or inactive are those of the source. The call rests on the fitted dose curve; in most records, active means well fitted curve in the direction sought with a large enough effect; inconclusive means small, poorly fitted or top-dose-only effect, or another doubt; inactive means no such curve, though single readings can be large; an effect the other way counts as inactive or inconclusive.

Assay [1] is described as follows: qHTS of pediatric cancer cell lines to identify multiple opportunities for drug repurposing: Primary screen for BT-12 cells (AID 1347101). Further: nearly all actives have a fitted effect of over 25% in size. Further: potency means the concentration at half of the fitted maximal effect. The essentials: (§1)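 Cells (500-1,000/well) rested 5 h, then received compounds for 48 h; metabolically active cells were measured by CellTiter-Glo luminescence. Final concentrations spanned up to 46 µM (MIPE, 11-point) or 0.59 nM-46 µM (NPC, 8-point) in primary screens, 11-point in follow-ups.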
A general note: qHTS replaces the single test concentration by a dilution series.

The nature of assay [2]: qHTS of pediatric cancer cell lines to identify multiple opportunities for drug repurposing: Primary screen for Rh18 cells (AID 1347102). Further: nearly all actives have a fitted effect of over 65% in size. Further: potency means the concentration at half of the fitted maximal effect. Summed up:
(§2)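 Viability after 48 h compound treatment at 37C, 500-1,000 cells/well, read as ATP luminescence with CellTiter-Glo. Primary screens used 11-point (MIPE, 0.78 nM-46 µM) or 8-point (NPC, 0.59 nM-46 µM) final concentrations; follow-up screens used 11-point dilutions.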

Assay [3] in a line: qHTS of pediatric cancer cell lines to identify multiple opportunities for drug repurposing: Primary screen for OHS-50 cells (AID 1347103). Further: nearly all actives have a fitted effect of over 40% in size. Further: potency means the concentration at half of the fitted maximal effect. Summed up:
as §1

Assay [4] can be described thus: qHTS of pediatric cancer cell lines to identify multiple opportunities for drug repurposing: Primary screen for RD cells (AID 1347104). Further: nearly all actives have a fitted effect of over 55% in size. Further: potency means the concentration at half of the fitted maximal effect. The essentials:
(§3)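 Cells plated at 500-1,000/well in growth medium, compounds added after 5 h. MIPE tested at 11 points (from 0.78 nM), NPC at 8 points (from 0.59 nM). CellTiter-Glo luminescence after 48 h; concentration-response curves from primary screen.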

Assay [5] is described as follows: qHTS of pediatric cancer cell lines to identify multiple opportunities for drug repurposing: Primary screen for MG 63 (6-TG R) cells (AID 1347105). Further: nearly all actives have a fitted effect of over 50% in size. Further: potency means the concentration at half of the fitted maximal effect. Summed up:
as §3

Assay [6] in a line: qHTS of pediatric cancer cell lines to identify multiple opportunities for drug repurposing: Primary screen for control Hh wild type fibroblast cells (AID 1347106).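 Further: series mostly up to about 46 µM; a drop in luminescence marks cytotoxicity and a rise apparent proliferation; nearly all actives have a fitted effect of over 55% in size.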 The essentials: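 Cells (500-1,000/well) in growth media were settled 5 h at 37 degrees C, then given compounds for 48 h. Viability was read as CellTiter-Glo luminescence. Primary runs used MIPE at 11 points (0.78 nM-46 µM) and NPC at 8 points (0.59 nM-46 µM); follow-ups used 11 points.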

The nature of assay [7]: qHTS of pediatric cancer cell lines to identify multiple opportunities for drug repurposing: Primary screen for Rh30 cells (AID 1347107). Further: nearly all actives have a fitted effect of over 75% in size. Further: potency means the concentration at half of the fitted maximal effect. The essentials: as §2
The nature of assay [8]: qHTS of pediatric cancer cell lines to identify multiple opportunities for drug repurposing: Primary screen for Rh41 cells (AID 1347108). Further: nearly all actives have a fitted effect of over 70% in size. Further: potency means the concentration at half of the fitted maximal effect. Summed up: as §3

For `O=C(O)C(=O)Nc1cccc(C2=NN=N[N]2)c1`, the Potency result in assay [1], in assay [2], in assay [3], in assay [4], in assay [5] and in assay [6] was “inactive” each time. Further, the Potency entry in assay [7] and in assay [8] was “inactive” in each case.
Turning to `O=C1NC(O)CCN1[C@@H]1O[C@H](CO)[C@H](O)[C@H]1O` (some centres undefined), the Potency result in assay [1], in assay [2], in assay [3], in assay [4], in assay [5] and in assay [6] was “inactive” in each case. The Potency entry in assay [7] and in assay [8] was “inactive” each time.
Consider `C[C@@]12C[C@@]3(O)O[C@@H](O1)[C@]1(COC(=O)c4ccccc4)[C@@H]3C[C@@]12O[C@@H]1O[C@H](CO)[C@@H](O)[C@H](O)[C@@H]1O`, for which the Potency entry in assay [1], in assay [2], in assay [3], in assay [4], in assay [5] and in assay [6] was “inactive” each time. In addition, the Potency entry in assay [7] and in assay [8] was “inactive” throughout.
Regarding `CC(Oc1ccc(O)cc1)(P(=O)(O)O)P(=O)(O)O`, the Potency result in assay [1], in assay [2], in assay [3], in assay [4], in assay [5] and in assay [6] was “inactive” each time. The Potency entry in assay [7] and in assay [8] was “inactive” each time.
Take `NC1=N[C@H]2[C@H](CS[C@H]2CCCCC(=O)O)N1`: the Potency entry in assay [1], in assay [2], in assay [3], in assay [4], in assay [5] and in assay [6] was “inactive” throughout. The Potency result in assay [7] and in assay [8] was “inactive” in each case.
In the case of `C=C1C(=O)O[C@H]2[C@@H]1CCC(C)=CCC[C@@]1(C)O[C@@H]21`, the Potency in assay [1] was 21.7 µM (active); in assay [2], 23.5 µM (active); in assay [3], 4.85 µM (active); in assay [4] it was 18.7 µM (active); in assay [5], 9.35 µM (active); in assay [7], 18.7 µM (active). Moreover, the Potency in assay [8] is 11.8 µM (active). The Potency entry in assay [6] is “inactive”.
As for `CN1[C@H]2CC(OC(=O)[C@@H](CO)c3ccccc3)C[C@H]1[C@H]1O[C@H]12` (some centres undefined), the Potency entry in assay [1], in assay [2], in assay [3], in assay [4], in assay [5] and in assay [6] was “inactive” each time. Moreover, the Potency entry in assay [7] and in assay [8] was “inactive” in each case.
As to `O=C(c1ccc(F)cc1)N1CCC[C@H](c2nc(-c3ccc(F)cc3)no2)C1`, the Potency result in assay [1], in assay [2], in assay [3], in assay [4], in assay [5] and in assay [6] was “inactive” each time. Also, the Potency entry in assay [7] and in assay [8] was “inactive” throughout.
For the molecule `OCCNC1CCCc2c1[nH]c1ccc(-c3ccccc3)cc21` (centres undefined), the Potency in assay [1] is 30.6 µM (active); in assay [2], 20.9 µM (active); in assay [3], 24.3 µM (active); in assay [4] it was 33.2 µM (active). Also, the Potency result in assay [5] was “inactive”.
Consider `OC[C@@H](O)[C@@H](O)[C@H](O)[C@@H](O)CO`, for which the Potency entry in assay [1], in assay [2], in assay [3], in assay [4], in assay [5] and in assay [6] was “inactive” each time. Besides, the Potency entry in assay [7] and in assay [8] was “inactive” in each case.
In the case of `CN(N=O)C(=O)N[C@H]1C(O)OC(CO)[C@@H](O)[C@H]1O` (some centres undefined), the Potency entry in assay [1], in assay [2], in assay [3], in assay [4], in assay [5] and in assay [6] was “inactive” throughout. Besides, the Potency result in assay [7] and in assay [8] was “inactive” in each case.
Consider `CC(=O)N[C@@H]1[C@H](O[C@@H]2c3ccc(c(Cl)c3)Oc3cc4cc(c3O[C@H]3O[C@H](CO)[C@@H](O)[C@H](O)[C@H]3NC(=O)CCCCCCCC(C)C)Oc3ccc(cc3Cl)C[C@H]3NC(=O)[C@H](N)c5ccc(O)c(c5)Oc5cc(O)cc(c5)[C@H](NC3=O)C(=O)N[C@H]4C(=O)N[C@H]3C(=O)N[C@@H]2C(=O)N[C@@H](C(=O)O)c2cc(O)cc(O[C@H]4O[C@H](CO)[C@@H](O)[C@H](O)[C@H]4O)c2-c2cc3ccc2O)O[C@H](CO)[C@@H](O)[C@@H]1O`, for which the Potency result in assay [1], in assay [2], in assay [3], in assay [4], in assay [5] and in assay [6] was “inactive” each time. Also, the Potency entry in assay [7] and in assay [8] was “inactive” in each case.
Take `CC1(C)[C@H](O[C@H]2O[C@H](C(=O)O)[C@@H](O)[C@H](O)[C@H]2O[C@@H]2O[C@H](C(=O)O)[C@@H](O)[C@H](O)[C@H]2O)CC[C@@]2(C)[C@H]1CC[C@]1(C)[C@H]2C(=O)C=C2[C@H]3C[C@@](C)(C(=O)O)CC[C@]3(C)CC[C@]21C`: the Potency entry in assay [1], in assay [2], in assay [3], in assay [4], in assay [5] and in assay [6] was “inactive” each time. The Potency result in assay [7] and in assay [8] was “inactive” each time.
Turning to `CC[C@H]1OC(=O)[C@H](C)[C@@H](O[C@H]2C[C@@](C)(OC)[C@@H](O)[C@H](C)O2)[C@H](C)[C@@H](O[C@@H]2O[C@H](C)C[C@H](N(C)C)[C@@H]2O)[C@](C)(OC)C[C@@H](C)C(=O)[C@H](C)[C@@H](O)[C@]1(C)O`, the Potency entry in assay [1], in assay [2], in assay [3], in assay [4], in assay [5] and in assay [6] was “inactive” each time. For the same molecule, the Potency entry in assay [7] and in assay [8] was “inactive” throughout.
In the case of `N#Cc1cc(NC(=O)Nc2nnc(-c3ccncc3)s2)ccc1-c1cn[nH]c1`, the Potency entry in assay [1], in assay [2], in assay [3], in assay [4], in assay [5] and in assay [6] was “inactive” throughout. In assay [7], the Potency result is “inactive”.
Turning to `OCc1ccccc1O[C@@H]1O[C@H](CO)[C@H](O)[C@H](O)[C@H]1O`, the Potency entry in assay [1], in assay [2], in assay [3], in assay [4], in assay [5] and in assay [6] was “inactive” throughout. The Potency result in assay [7] and in assay [8] was “inactive” in each case.
In the case of `NC(=O)c1cccc(-c2cccc(OC(=O)NC3CCCCC3)c2)c1`, the Potency result in assay [1], in assay [2], in assay [3], in assay [4], in assay [5] and in assay [6] was “inactive” in each case. In addition, the Potency result in assay [7] and in assay [8] was “inactive” throughout.
Regarding `CCc1ccc(C(=O)Nc2cc(CN3CCN(C)CC3)cc(C(F)(F)F)c2)cc1C#Cc1cnc2ccnn2c1`, the Potency in assay [1] was 27.3 µM (active); in assay [2], 14.8 µM (active); in assay [3], 12.2 µM (active); in assay [4], 18.7 µM (active); in assay [5] it was 18.7 µM (active); in assay [7], 14.8 µM (active). Also, the Potency in assay [8] is 9.35 µM (active). Also, the Potency entry in assay [6] was “inactive”.
As for `Cn1cc(-c2ccc3ncc(Cc4ccc5ncccc5c4)n3n2)cn1`, the Potency result in assay [1], in assay [2], in assay [3], in assay [4], in assay [5] and in assay [6] was “inactive” throughout. The Potency entry in assay [7] was “inactive”.
Regarding `Cc1cc(O)c2c(c1)C(=O)c1cccc(O)c1C2=O`, the Potency entry in assay [1], in assay [2], in assay [3], in assay [4], in assay [5] and in assay [7] was “inactive” each time. Also, the Potency entry in assay [8] was “inactive”.
